The values below come from PubChem BioAssay.

A number with no mark means an inactive call. Calls of active or inactive are those of the source.

The nature of the assay: CREB reporter modulators without forskolin, primary screen, cell-based, PC12, CRE-LacZ reporter, unstimulated (AID 1145). The following applies: no forskolin, luminescence, 4.5 h, higher = more signal, called active from +8 up or from −8 down.
For `COc1ccc([Si](C)(C)[C@@H]2[C@@H](CCO)O[C@]3(C(=O)N(Cc4cccc(N5CCOC5=O)c4)c4ccccc43)[C@H]2C)cc1`, the z-score was 8.62 (active).

As for `COCCOC(=O)N1C(=O)[C@@]2(c3ccccc31)[C@H](C(N)=O)[C@H]1C(=O)O[C@H](c3ccccc3)[C@H](c3ccccc3)N1[C@@H]2c1ccc(O)cc1`, the z-score is -0.375.

Regarding `O=C1C[C@@](C(=O)NCc2ccccc2)(c2ccc([N+](=O)[O-])cc2)[C@@H](c2ccc(CO)cc2)N1CC12CC3CC(CC(C3)C1)C2`, the z-score is 0.674.

Consider `COCC(=C=CC[C@H](O)c1cccc(OCCO)c1)CCO`, for which the z-score is 0.0281.

`COCCCNC(=O)[C@@]1(Cc2ccccc2CN=[N+]=[N-])N=C(c2ccc(OCCCO)cc2)O[C@H]1c1ccccc1CN=[N+]=[N-]`: the z-score was 0.76.

Regarding `COC(=O)[C@]1(Cc2ccccc2)N=C(c2ccc(OCCCO)cc2)O[C@@H]1c1ccccc1N=[N+]=[N-]`, the z-score is 1.34.

Consider `COC(=O)[C@@]1(Cc2ccc(F)cc2)[C@H]2c3cc(C(=O)N(C)C)n(Cc4ccc(C)o4)c3C[C@H]2CN1C(=O)c1ccccc1`, for which the z-score is 0.387.

On to `CC(C)=CCCC(C)=CC(O)C1C=CC2C(=O)N(c3ccccc3)C(=O)C2N1Nc1ccc(C(C)C)cc1` (stereo not given), for which the z-score was 0.44.

Regarding `COc1ccccc1CN1C(=O)c2ccccc2[C@@H](C(=O)NCc2ccccc2)[C@@H]1c1ccc(CO)cc1`, the z-score was 0.648.

In the case of `CC#CC(=O)Oc1ccc(Br)cc1C=CC(=O)OCC`, the z-score is 1.81.

As for `O=C(NC1CC1)[C@@H]1c2ccccc2C(=O)N(C2Cc3ccccc3C2)[C@H]1c1ccc(CO)cc1`, the z-score is 0.854.

`COCCCNC(=O)[C@@H]1c2ccccc2C(=O)N(Cc2ccccc2OC)[C@H]1c1ccc(CO)cc1`: the z-score is -0.502.

As to `O=C(O)[C@H](Cc1ccccc1)n1cc(-c2ccccc2)nn1`, the z-score was 1.56.

`C=CC[C@]1(C(=O)NCc2ccccc2)N=C(c2ccc(OCCCO)cc2)O[C@H]1c1ccccc1CN=[N+]=[N-]`: the z-score is 0.857.

Regarding `CN1C(=O)C2C=CC(C(O)c3ccc(F)cc3)N(N(c3ccccc3)c3ccccc3)C2C1=O` (stereo not given), the z-score is -0.708.

For the molecule `C=CCC(OC(C)=O)[C@@H]1[C@@H](N(Cc2ccc(-c3cccc(C(F)(F)F)c3)o2)C(=O)Cc2ccc(OC)cc2)c2cc(OCCCO)ccc2N1C(=O)c1ccc2ccccc2c1` (stereo not given in full), the z-score was -0.0247.

As for `CN(C)CCCCCCNC(=O)[C@@H]1C[C@@H]2C(=O)N[C@@H](CCCC[N+](C)(C)C)C(=O)N2[C@@H]1c1ccc(O)cc1`, the z-score is 0.155.

With `CC(C)CNC(=O)[C@@]1(Cc2ccccc2I)c2ccccc2C(=O)N(Cc2ccccc2C(F)(F)F)[C@H]1c1ccc(CO)cc1`, the z-score is -0.295.

For `C=CC[C@]1(C(N)=O)N=C(c2ccc(OCCCO)cc2)O[C@H]1c1ccccc1`, the z-score is 0.652.

For `COCCCNC(=O)[C@@]1(Sc2ccc(C)cc2)CC(=O)N(Cc2ccccc2Cl)[C@@H]1c1ccc(CO)cc1`, the z-score is -0.374.

With `CCCC=C(CCC)[C@@H](NC(=O)OCC(C)C)c1ccccc1`, the z-score was 0.766.

Take `OCC1C=C(/C=C/c2ccccc2)CN1Cc1ccccc1Br` (stereo not given): the z-score is 0.856.

`CN1C(=O)C2C=CC(C(O)C=Cc3ccc([N+](=O)[O-])cc3)N(Nc3ccccc3)C2C1=O` (stereo not given): the z-score was 0.426.

As to `COC(=O)[C@@]1(Cc2ccccc2)[C@H]2c3cc(C(=O)N4CCCC4)n(Cc4ccc(O)c(OC)c4)c3C[C@H]2CN1C(=O)c1ccccc1`, the z-score is 2.5.

For `CN(C)CCCCCCNC(=O)[C@@H]1C[C@@H]2C(=O)N3CCC[C@H]3C(=O)N2[C@@H]1c1ccc(O)cc1`, the z-score is 0.561.

With `C[N+](C)(C)CCCC[C@@H]1NC(=O)[C@H]2C[C@@H](C(=O)NCCCCCCNC(=O)CS)[C@@H](c3ccc(O)cc3)N2C1=O`, the z-score is -0.947.

As for `COC(=O)C(CC#Cc1ccc2c(c1)[C@]1(C(=O)N2)[C@H](c2ccccc2OCCO)N2[C@H](c3ccccc3)[C@H](c3ccccc3)OC(=O)[C@H]2[C@@H]1C(=O)O)C(=O)OC`, the z-score is -0.375.

For `NCCCCCNC(=O)[C@H]1C[C@H]2C(=O)N3CCC[C@H]3C(=O)N2[C@H]1c1ccc(O)cc1`, the z-score is 0.285.

As for `C=CCC(OC(C)=O)[C@@H]1[C@@H](N(Cc2ccc(-c3ccccc3)cc2)C(=O)Cc2ccc(F)cc2)c2cc(OCCCO)ccc2N1C(=O)c1ccc2ccccc2c1` (stereo not given in full), the z-score is 0.819.

As for `CCOc1ccc(N2C(=O)CSC2c2cccc([N+](=O)[O-])c2)cc1` (stereo not given), the z-score is -0.0243.

Consider `C=C(CCCC)/C(=C/C[C@H](OC(C)=O)c1ccccc1OCCO)c1cnc2ccccc2c1`, for which the z-score was 4.07.

For `C=CC[C@]1(C(N)=O)COC(c2ccc(OCCCO)cc2)=N1`, the z-score is 0.0359.

Turning to `COCCOC(=O)N1C(=O)[C@@]2(c3cc(C#CC4=CCCCC4)ccc31)[C@H](C(N)=O)[C@H]1C(=O)O[C@H](c3ccccc3)[C@H](c3ccccc3)N1[C@@H]2c1ccc(O)cc1`, the z-score was -0.931.

`O=C1O[C@@H](c2ccccc2)[C@@H](c2ccccc2)N2[C@@H](c3ccc(OCCO)cc3)[C@]3(C(=O)Nc4ccc(C#CC5=CCCCC5)cc43)[C@@H](C(=O)N3CCCCCCC3)[C@H]12`: the z-score was 0.568.

Regarding `COc1ccc([Si](C)(C)[C@@H]2[C@@H](CCn3cc([C@H](O)c4ccccc4)nn3)O[C@]3(C(=O)N(Cc4cccc(N5CCC5=O)c4)c4ccccc43)[C@H]2C)cc1`, the z-score is -0.272.
